Calls of active or inactive are those of the source. Unless noted, no rule for the calls is given here.
What was measured:
[1] = system: Wnt5a (protein binding on small-molecule microarray); test: Wnt5a binders on small-molecule microarray, primary screen, biophysical, 635/667 nm fluorescence (AID 1142); conditions: 635 nm fluorescence, higher = more signal;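 also: fluorescence read at 667 nm with signal to noise per printed feature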
[2] = cell viability in Huh7 cells, primary screen, cytotoxicity control for HCV replication inhibitor project, CellTiter-Glo luminescence, basal, 48 h (AID 1143); conditions: Huh7 HCV replicon, higher = more signal, called active from +8 up or from −8 down;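 also: Huh7 hepatoma cells carrying a hepatitis C replication reporter with no stimulus; test concentration not given here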
[3] = P. aeruginosa biofilm formation inhibitors, primary screen, PAO1 strain, BacTiter-Glo luminescence, LB-PBS (AID 1144); conditions: 12 h, higher = more signal
[4] = CREB reporter modulators without forskolin, primary screen, cell-based, PC12, CRE-LacZ reporter, unstimulated (AID 1145); conditions: no forskolin, luminescence, 4.5 h, higher = more signal, called active from +8 up or from −8 down
[5] = CREB reporter modulators under forskolin, primary screen, cell-based, PC12, CRE-LacZ reporter, forskolin-stimulated (AID 1146); conditions: luminescence, 4.5 h, higher = more signal, called active from +8 up or from −8 down;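 also: PC12 cells with 6xCRE LacZ reporter stimulated by forskolin 10 µM; beta-galactosidase reporter signal reflecting CREB driven transcription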
[6] = target: Streptavidin (Streptomyces avidinii) (UniProt P22629); test: streptavidin binders on small-molecule microarray, primary screen, artefact control for SMM compound annotation, biophysical, 635/667 nm fluorescence (AID 1147); conditions: streptavidin binding, higher = more signal;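 also: signal reflects streptavidin binding to arrayed compounds as a control protein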
[7] = small-molecule binders of probe aInhba, primary screen, biochemical, small-molecule microarray, 635/667 nm fluorescence (AID 1148); conditions: higher = more signal;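 also: score merges 667nm spot fluorescence with signal-to-noise for antibody binding to printed compounds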
[8] = target: Torsin-1A (Homo sapiens) (UniProt O14656); test: torsin A binders from cell lysate, primary screen, small-molecule microarray, wild-type, 635/667 nm (AID 1149); conditions: COS7 hTOR1A-WT lysate, 635 nm fluorescence, higher = more signal
[9] = target: Torsin-1A (Homo sapiens) (UniProt O14656); test: small-molecule binders of mutant TOR1A in lysate, primary screen, cell lysate, small-molecule microarray, COS7 lysate, 635/667 nm fluorescence (AID 1150); conditions: COS7 hTOR1A mutant lysate, 635 nm fluorescence, higher = more signal;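 also: score pools 667 nm emission and signal to noise measuring lysate protein binding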
[10] = system: Sonic hedgehog protein (Shh); test: small-molecule binders of Shh protein, primary screen, biochemical, small-molecule microarray, 635/667 nm fluorescence (AID 1151); conditions: small-molecule microarray binding, 635 nm fluorescence; higher = more signal;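 also: Shh protein binding to compounds spotted on small-molecule microarray slides; score combines spot fluorescence intensity with signal-to-noise across triplicate slides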
[11] = E. coli DRC41 culture turbidity changes, primary screen, E. coli filamentation inducer project, strain DRC41, OD650, 48 h (AID 1152);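 also: E. coli MC1000 strain DRC41 lacking acrAB efflux pump and sulA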; conditions: E. coli DRC41 (acrAB sulA), higher = more signal, called active from +8 up or from −8 down
[12] = small-molecule binders of probe aLefty1, primary screen, biochemical, small-molecule microarray, 635/667 nm fluorescence (AID 1153); conditions: higher = more signal;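 also: score merges spot fluorescence with signal-to-noise ratio from the scanned slide images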
[13] = PSAC antagonists in infected red cells, primary screen, cell-based, P. falciparum Indochina, OD700, 1 h (AID 1154); conditions: P. falciparum Indochina infected RBC osmotic lysis, higher = more signal, called active from +8 up or from −8 down
[14] = PSAC antagonists in infected red cells, primary screen, cell-based, P. falciparum Indochina, OD700, 2 h (AID 1155);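 also: lysis reports solute entry through the parasite surface anion channel PSAC; channel blockers reduce lysis of infected cells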; conditions: P. falciparum Indochina infected erythrocytes, osmotic lysis OD700; higher = more signal, called active from +8 up or from −8 down
[15] = osmotic lysis modulators in infected erythrocytes, primary screen, PSAC antagonist project, cell-based, P. falciparum Indochina, OD700, 3 h (AID 1156); conditions: higher = more signal, called active from +8 up or from −8 down
[16] = PSAC antagonists in infected red cells, primary screen, cell-based, P. falciparum Indochina, OD700, 18 h (AID 1157); conditions: P. falciparum Indochina infected erythrocytes, osmotic lysis OD700, 18 h; higher = more signal, called active from +8 up or from −8 down
[17] = modulators of S6 phosphorylation in cells, primary screen, cell-based, A549, cytoblot, luminescence, serum-stimulated (AID 1158); conditions: A549 phospho-S6 cytoblot, 5 h, higher = more signal;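 also: serum-stimulated A549 lung adenocarcinoma cells; signal is phosphorylated S6 detected by cytoblot immunostaining with HRP secondary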
[18] = target: NADPH oxidase 2 (Homo sapiens) (UniProt P04839); test: NOX2-dependent H2O2 signal modulators, primary screen, NOX inhibitor project, cell-based, HEK293-NOX2, PMA-stimulated, Amplex Red fluorescence (AID 1159); conditions: 45 min, higher = more signal, called active from +8 up or from −8 down; also: test concentration not given here
[19] = target: NADPH oxidase 4 (Homo sapiens) (UniProt Q9NPH5); test: NOX4-dependent H2O2 signal modulators, primary screen, NOX inhibitor project, cell-based, HEK293-NOX4, tetracycline-induced, Amplex Red fluorescence (AID 1160); conditions: 45 min, higher = more signal, called active from +8 up or from −8 down
[20] = target: NADPH oxidase 5 (Homo sapiens) (UniProt Q96PH1); test: NOX5-dependent H2O2 signal modulators, primary screen, NOX inhibitor project, cell-based, HEK293-NOX5, Amplex Red fluorescence (AID 1161); conditions: HEK293-NOX5, ionomycin, 45 min, higher = more signal
Chain of NADPH oxidase 5 (Homo sapiens) (Q96PH1 whole entry, looked up): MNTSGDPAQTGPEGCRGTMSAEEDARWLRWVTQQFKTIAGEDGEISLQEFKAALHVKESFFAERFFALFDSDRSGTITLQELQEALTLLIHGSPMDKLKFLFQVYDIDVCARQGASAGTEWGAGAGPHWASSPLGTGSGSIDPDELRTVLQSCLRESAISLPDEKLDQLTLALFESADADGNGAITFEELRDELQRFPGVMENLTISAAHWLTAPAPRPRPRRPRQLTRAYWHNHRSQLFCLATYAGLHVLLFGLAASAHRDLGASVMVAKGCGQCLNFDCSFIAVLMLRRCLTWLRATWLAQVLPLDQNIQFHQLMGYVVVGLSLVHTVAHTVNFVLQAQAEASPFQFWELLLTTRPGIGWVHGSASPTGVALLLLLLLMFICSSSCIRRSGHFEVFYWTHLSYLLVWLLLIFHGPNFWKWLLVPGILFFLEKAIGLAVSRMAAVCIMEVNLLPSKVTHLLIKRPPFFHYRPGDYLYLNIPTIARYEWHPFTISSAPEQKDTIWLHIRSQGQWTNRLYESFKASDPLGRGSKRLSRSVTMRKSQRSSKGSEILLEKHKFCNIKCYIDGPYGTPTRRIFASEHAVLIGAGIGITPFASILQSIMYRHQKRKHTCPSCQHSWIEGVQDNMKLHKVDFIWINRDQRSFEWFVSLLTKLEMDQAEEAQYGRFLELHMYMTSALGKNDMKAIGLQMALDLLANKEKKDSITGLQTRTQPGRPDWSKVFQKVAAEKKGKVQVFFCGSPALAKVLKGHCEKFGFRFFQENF

Chain of NADPH oxidase 4 (Homo sapiens) (Q9NPH5 whole entry, looked up): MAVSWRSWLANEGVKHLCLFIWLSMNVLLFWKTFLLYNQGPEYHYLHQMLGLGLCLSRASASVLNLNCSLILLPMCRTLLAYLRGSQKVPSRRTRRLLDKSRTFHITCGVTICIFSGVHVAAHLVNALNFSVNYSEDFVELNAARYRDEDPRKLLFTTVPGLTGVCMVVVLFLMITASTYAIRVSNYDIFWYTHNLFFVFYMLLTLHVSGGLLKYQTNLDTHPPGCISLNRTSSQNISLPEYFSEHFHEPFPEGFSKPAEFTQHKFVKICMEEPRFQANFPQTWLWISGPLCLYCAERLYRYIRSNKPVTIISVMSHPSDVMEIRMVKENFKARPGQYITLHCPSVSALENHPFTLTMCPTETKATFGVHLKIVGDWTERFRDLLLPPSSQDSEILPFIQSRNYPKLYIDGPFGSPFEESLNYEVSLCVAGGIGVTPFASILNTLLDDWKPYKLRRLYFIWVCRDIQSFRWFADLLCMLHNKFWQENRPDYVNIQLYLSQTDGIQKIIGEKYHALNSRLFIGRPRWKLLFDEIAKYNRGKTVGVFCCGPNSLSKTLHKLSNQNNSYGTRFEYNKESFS
Chain of NADPH oxidase 2 (Homo sapiens) (P04839 whole entry, looked up): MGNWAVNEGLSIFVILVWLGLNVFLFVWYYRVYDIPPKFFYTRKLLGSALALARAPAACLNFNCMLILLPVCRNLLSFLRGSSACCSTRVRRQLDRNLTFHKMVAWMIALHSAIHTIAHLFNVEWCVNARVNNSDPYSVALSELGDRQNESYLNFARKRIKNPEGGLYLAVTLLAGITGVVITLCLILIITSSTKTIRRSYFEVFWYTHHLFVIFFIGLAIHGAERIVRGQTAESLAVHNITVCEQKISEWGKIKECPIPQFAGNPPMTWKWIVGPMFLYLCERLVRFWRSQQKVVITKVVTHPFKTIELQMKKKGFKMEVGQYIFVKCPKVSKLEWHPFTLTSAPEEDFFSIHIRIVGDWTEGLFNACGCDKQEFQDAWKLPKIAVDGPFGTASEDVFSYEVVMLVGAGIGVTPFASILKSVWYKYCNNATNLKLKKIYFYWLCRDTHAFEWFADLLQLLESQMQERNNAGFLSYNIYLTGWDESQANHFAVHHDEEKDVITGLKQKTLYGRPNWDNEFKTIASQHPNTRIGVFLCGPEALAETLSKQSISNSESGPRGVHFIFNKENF
Chain of Torsin-1A (Homo sapiens) (O14656 whole entry, looked up): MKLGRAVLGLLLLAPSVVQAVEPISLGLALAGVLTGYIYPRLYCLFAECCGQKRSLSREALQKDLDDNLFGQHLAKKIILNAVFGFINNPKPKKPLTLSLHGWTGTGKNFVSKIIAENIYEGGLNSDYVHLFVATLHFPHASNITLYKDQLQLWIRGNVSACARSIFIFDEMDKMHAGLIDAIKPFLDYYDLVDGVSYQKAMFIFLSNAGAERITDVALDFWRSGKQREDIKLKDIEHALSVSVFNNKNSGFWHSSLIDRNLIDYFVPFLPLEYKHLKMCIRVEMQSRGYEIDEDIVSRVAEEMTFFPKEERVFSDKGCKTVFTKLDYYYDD
Chain of Streptavidin (Streptomyces avidinii) (P22629 whole entry, looked up): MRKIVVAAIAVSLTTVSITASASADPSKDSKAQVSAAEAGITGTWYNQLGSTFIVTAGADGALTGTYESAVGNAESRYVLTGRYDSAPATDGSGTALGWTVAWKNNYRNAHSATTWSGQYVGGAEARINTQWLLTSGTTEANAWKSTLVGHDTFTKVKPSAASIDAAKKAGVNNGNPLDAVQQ

SMILES	composite z-score [1]	z-score [2]	z-score [3]	z-score [4]	z-score [5]	composite z-score [6]	composite z-score [7]	composite z-score [8]	composite z-score [9]	composite z-score [10]	z-score [11]	composite z-score [12]	z-score [13]	z-score [14]	z-score [15]	z-score [16]	z-score [17]	z-score [18]	z-score [19]	z-score [20]
CC(C)=NOC[C@@H](C)[C@H](OCc1ccccc1)C(C)C	-0.437	0.563 (inactive)	-0.181 (inactive)	1.17 (inactive)	0.112 (inactive)	0.0253	-0.128	-0.522	-0.31	-0.448	0.287 (inactive)	0.103	0.641 (inactive)	0.503 (inactive)	0.795 (inactive)	0.39 (inactive)	0.453	0.409 (inactive)	-1.72 (inactive)	-1
COc1ccc(O[C@@H]2[C@H](O)CO[C@@H]2C=Cc2ccccc2)cc1	0.059	-2.79 (inactive)	-0.828 (inactive)	-0.613 (inactive)	-0.736 (inactive)	-0.0696	-0.128	-0.071	0.55	0.503	-1.74 (inactive)	0.417	5.53 (inactive)	-0.0327 (inactive)	1.23 (inactive)	-0.66 (inactive)	1.49	0.561 (inactive)	-0.92 (inactive)	-2.07
CCN1C(=O)[C@H]2[C@H]3[C@H](O)[C@H](O)CC(=NO[C@@H](C)c4cn([C@H](CO)Cc5ccccc5)nn4)[C@@H]3CC[C@H]2C1=O	0.283	-0.0863 (inactive)	0.451 (inactive)	0.727 (inactive)	0.511 (inactive)	-0.138	0.0051	0.651	0.435	0.486	0.115 (inactive)	0.0618	0.202 (inactive)	0.453 (inactive)	0.357 (inactive)	0.146 (inactive)	-0.66	0.0799 (inactive)	-2.08 (inactive)	0.0391
COC(=O)CC=C[C@@H](C)[C@@H](C=NO[C@@H]1O[C@H](COC(C)=O)[C@@H](OC(C)=O)[C@H](OC(C)=O)[C@H]1OC(C)=O)OC	0.359	0.36 (inactive)	-0.743 (inactive)	0.834 (inactive)	0.0774 (inactive)	-0.769	-0.165	0.698	0.32	0.0568	-0.477 (inactive)	0.142	0.683 (inactive)	0.547 (inactive)	-0.193 (inactive)	0.416 (inactive)	-0.474	1.26 (inactive)	0.729 (inactive)	0.688
COC(=O)CC=C[C@@H](C)[C@@H](C=NOC[C@H]1O[C@H](c2ccccc2)C=C[C@@H]1Oc1ccc(OC)cc1)OC	0.0372	-0.193 (inactive)	0.257 (inactive)	1.34 (inactive)	0.611 (inactive)	-0.682	-0.208	-0.52	-0.305	0.161	-0.425 (inactive)	-0.148	4.7 (inactive)	1.15 (inactive)	-0.469 (inactive)	0.393 (inactive)	-0.516	-0.323 (inactive)	0.338 (inactive)	-0.549
C#CCCCON=C1C[C@@H](O)[C@@H](O)[C@@H]2[C@@H]3C(=O)N(c4ccc(F)cc4F)C(=O)[C@@H]3CC[C@@H]12	0.09	-0.459 (inactive)	0.589 (inactive)	-0.564 (inactive)	-0.392 (inactive)	-0.091	-0.213	0.061	0.0576	0.351	0.177 (inactive)	-0.147	1.22 (inactive)	0.719 (inactive)	0.642 (inactive)	0.0591 (inactive)	-0.404	2.01 (inactive)	0.813 (inactive)	0.0107
CCOC(=O)C1=NO[C@@]2(C=C(Br)C3(OCCCO3)[C@H]3O[C@H]32)C1	0.4	0.164 (inactive)	0.208 (inactive)	-0.258 (inactive)	0.572 (inactive)	1.45	-0.0313	0.712	0.332	0.959	0.721 (inactive)	0.026	0.123 (inactive)	0.105 (inactive)	0.157 (inactive)	-0.218 (inactive)	-0.235	0.925 (inactive)	-0.373 (inactive)	0.43
O=C1[C@H]2[C@H]3[C@H](O)[C@H](O)CC(=NO[C@@H]4O[C@H](CO)[C@@H](O)[C@H](O)[C@H]4O)[C@H]3CC[C@H]2C(=O)N1c1cccc(Oc2ccccc2)c1	0.162	-0.31 (inactive)	0.257 (inactive)	-0.838 (inactive)	-0.462 (inactive)	0.528	-0.0846	0.625	0.367	1.09	-0.024 (inactive)	-0.286	0.257 (inactive)	0.452 (inactive)	0.253 (inactive)	0.207 (inactive)	-0.576	0.7 (inactive)	0.325 (inactive)	-0.54
C=Cc1ccc([C@H]2N[C@H](C(=O)O)CC[C@@H]2C)cc1	-0.0905	0.369 (inactive)	0.53 (inactive)	-0.346 (inactive)	0.179 (inactive)	-0.536	-0.0714	-0.188	0.307	0.36	0.374 (inactive)	-0.338	-0.27 (inactive)	-0.344 (inactive)	-1.26 (inactive)	-0.267 (inactive)	-0.599	1.06 (inactive)	-0.0223 (inactive)	0.0584
CO[C@H]1COC(=O)CCC[C@@H](C)[C@H](OC)COC(=O)[C@@H]2CCCN2C(=O)CC=C[C@@H]1C	0.236	-0.717 (inactive)	0.55 (inactive)	-0.385 (inactive)	-0.0072 (inactive)	-0.44	-0.101	2.64	1.05	2.06	-0.704 (inactive)	-0.005	-1.11 (inactive)	-1.08 (inactive)	-0.186 (inactive)	-0.939 (inactive)	-0.112	-0.336 (inactive)	-0.00577 (inactive)	0.282
C[C@@H](c1ccccc1)N1C(=O)[C@H]2[C@H]3[C@H](O)[C@H](O)CC(=O)[C@H]3CC[C@H]2C1=O	0.0027	-0.273 (inactive)	0.257 (inactive)	-0.113 (inactive)	0.209 (inactive)	0.182	-0.145	0.0683	0.452	0.374	0.477 (inactive)	-0.196	-0.74 (inactive)	0.0593 (inactive)	-0.105 (inactive)	0.0091 (inactive)	0.297	-0.522 (inactive)	0.05 (inactive)	0.811
COc1cc(O)c(C(=O)C=Cc2ccc3c(c2)OCO3)c(OC)c1	0.0926	-2.56 (inactive)	1.1 (inactive)	0.286 (inactive)	0.528 (inactive)	-0.379	-0.0332	-0.404	-0.19	0.782	-0.59 (inactive)	0.0056	18.9 (active)	2.42 (inactive)	0.484 (inactive)	0.885 (inactive)	-0.523	0.0679 (inactive)	0.142 (inactive)	-0.0252
COc1cccc([C@H]2Oc3ccc(OC)cc3C(=NOC(C)CN3CCCCc4nc(C)c(C)cc43)[C@@H]2O)c1 (stereo not given in full)	0.292	-1.77 (inactive)	0.979 (inactive)	5.7 (inactive)	0.323 (inactive)	-0.519	-0.024	0.242	-0.14	0.291	0.751 (inactive)	-0.103	1.82 (inactive)	0.59 (inactive)	0.32 (inactive)	0.342 (inactive)	-0.887	-2.44 (inactive)	-0.284 (inactive)	-0.892
O=C1C=C[C@@H](O)[C@@H]2[C@@H]3C(=O)N(c4ccc(F)cc4F)C(=O)[C@@H]3CC[C@@H]12	0.15	-1.18 (inactive)	0.0333 (inactive)	0.332 (inactive)	0.41 (inactive)	0.275	-0.123	1.15	0.629	0.93	0.262 (inactive)	-0.0559	0.337 (inactive)	-1.44 (inactive)	-0.562 (inactive)	-1.9 (inactive)	1.44	-0.632 (inactive)	0.267 (inactive)	0.713
CCOC(=O)[C@H](CC(C)C)NC(=O)CCC1CC(OC(=O)NCCc2ccc(F)cc2)CC2(CCCC(COC(=O)NCCc3ccccc3OC)O2)O1 (stereo not given in full)	0.145	-0.451 (inactive)	-0.256 (inactive)	1.64 (inactive)	0.135 (inactive)	0.805	-0.0736	0.0877	0.528	0.567	-0.501 (inactive)	-0.0603	-1.58 (inactive)	-0.344 (inactive)	-0.17 (inactive)	-0.142 (inactive)	-0.0491	0.00967 (inactive)	0.15 (inactive)	-0.0222
Cc1ccc(S(=O)(=O)n2c3ccccc3c3nnc(C(=O)c4ccccc4)nc32)cc1	0.19	-0.472 (inactive)	-0.673 (inactive)	1.38 (inactive)	-1.15 (inactive)	-0.237	0.0998	0.0855	-0.292	0.766	1.04 (inactive)	-0.179	4.4 (inactive)	0.266 (inactive)	-0.0784 (inactive)	0.421 (inactive)	0.479	-0.0413 (inactive)	0.179 (inactive)	-0.341
C=COC[C@@H]1CN2[C@@H](CC[C@@H](C)[C@@H]2c2ccc(Br)cc2)C(=O)O1	-0.219	-2.67 (inactive)	-1.06 (inactive)	6.83 (inactive)	-0.544 (inactive)	-0.505	-0.253	0.348	-0.051	-0.211	-0.778 (inactive)	-0.0984	2.08 (inactive)	-0.0728 (inactive)	0.429 (inactive)	-0.959 (inactive)	0.993	0.723 (inactive)	-0.595 (inactive)	-1.14

Reference: PubChem BioAssay
